# Source: PubChem
# NSD2 inh = blocks human histone methyltransferase NSD2; inhibition, % at 12.5 µM; AID 743445; NSD2 peptide methylation, AlphaScreen, 120 min; actives 0.54% (n = 310,000); in the data active means inhibition above about 50%
# CFTR F508del cor = CFTR F508del correction in bronchial cells; CFBE cells, YFP halide quenching; stimulated with forskolin plus potentiator P3; % fluorescence drop versus neutral controls; activity (quench increase), % at 7.58 µM; actives 0.36% (n = 350,000);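 active means mean added fluorescence quench of at least 8% versus neutral control, with both replicates also reaching 8%; inconclusive means only one of the mean or replicate conditions met; inactive means mean below 8% and not both replicates reaching 8%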;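 further: cells transiently co-express mutant CFTR-F508del with the halide-sensitive YFP; corrector assay measuring rescue of mutant channel to the surface after 24 h compound exposure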
# Env fusion inh = inhibitors of HIV Env-mediated cell fusion | HeLa-JRFL Env/CEM21 cell fusion, luciferase | inhibition, % at 12.3 µM | actives 1.1% (n = 360,000) | AID 651610;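 active means mean replicate inhibition score of at least 50 and every replicate individually at or above 50; inconclusive means only one of the two criteria met; inactive means mean below 50 and not all replicates reaching 50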;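 further: 0% = plate neutral controls and 100% = maraviroc near 300 nM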
# PglD inh = PglD (C. jejuni) enzyme inhibition; purified PglD enzyme, DTNB colorimetric CoA detection; inhibition, % at 12.5 µM; actives 0.098% (n = 360,000); AID 602405; in the data active means inhibition above about 16%, passing the limit was not always enough; inconclusive means no clear call, values can overlap the other calls
# Casp6 inh = caspase-6 (human) enzyme inhibition; inhibition, % at 12.5 µM; actives 0.53% (n = 350,000); purified caspase-6, Z-VEID-R110 cleavage fluorescence; AID 686996;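 active means mean inhibition across replicates at least about 35%, with every replicate also reaching that limit, limit read from the data; inconclusive means only one of the two criteria met; inactive means neither criterion met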;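 further: 0% = median of neutral control wells and 100% = no fluorescence left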
# ALR inh = human ALR oxidase inhibition via reduced H2O2; P55789; purified ALR, DTT oxidation, H2O2 HRP-luminol luminescence; inhibition, % (concentration not given with the values); actives 3.8% (n = 290,000);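 active means mean replicate inhibition above about 79%, with every replicate also reaching it, limit read from the data; inconclusive means only one of the two criteria met; inactive means mean below limit and not every replicate reaching it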
# Target sequence (P55789 whole entry, looked up): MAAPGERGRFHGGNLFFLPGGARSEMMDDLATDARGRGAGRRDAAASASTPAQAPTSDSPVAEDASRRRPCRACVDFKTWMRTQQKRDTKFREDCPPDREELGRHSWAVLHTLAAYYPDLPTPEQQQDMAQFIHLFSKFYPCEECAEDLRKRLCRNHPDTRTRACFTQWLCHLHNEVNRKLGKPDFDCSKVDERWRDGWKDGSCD
# An asterisk follows results filed as active; ? = inconclusive; / = no result shown; [ ] = remark or other dose. The list is not random: actives were taken first. Their share in the collection is about 4.1%.
SMILES,NSD2 inh,CFTR F508del cor,Env fusion inh,PglD inh,Casp6 inh,ALR inh
C[C@H](CO)N1C[C@H](C)[C@H](CN(C)C)Oc2cc(C3=CCCCC3)ccc2S1(=O)=O,/,-1,-34[16.7 µM],/,/,/
Cc1cccc(C(P(=O)(c2ccccc2)c2ccccc2)P(=O)(c2ccccc2)c2ccccc2)n1,3,/,64*,/,/,0
C[C@@H]1CN([C@@H](C)CO)C(=O)Cc2cc(NC(=O)c3ccncc3)ccc2O[C@@H]1CN(C)Cc1ccc(Cl)c(Cl)c1,/,5,-22[16.7 µM],-4,-2,/
Cc1cc(NS(=O)(=O)c2ccc(NC(=O)c3cnc(Cl)c(Cl)c3)cc2)nc(C)n1,3,-4,/,2,1,99*
CN1C(=O)NC(c2ccc(Cl)cc2)C2=C1CC(C)(C)CC2=O (configuration not stated),-1,-2,-5,-3,2,94*
O=C(CN1CCOc2ccccc21)NCc1ccc(F)cc1,/,1,7,3,4,98*
CC(=O)Nc1ccc(S(=O)(=O)NC2=C(N3CCN(C)CC3)C(=O)c3ccccc3C2=O)cc1,29,-3,3,-7,44*,-8
CC1(C)C(=O)C2(CCCCC2)C(=O)OC1c1cccc([N+](=O)[O-])c1 (configuration not stated),-1,-1,5,5,-2,-3
Cc1sc(NC(=O)CSc2n[nH]c(N)n2)c(C#N)c1C,1,-4,/,-5,40*,/
CCCC#Cc1ccc([C@@H]2[C@H](CO)N3C(=O)CN(C(=O)c4ccccn4)C[C@@H]23)cc1,/,2,/,/,0,/
COc1ccc2c(-c3ccccc3)cc(SCC(=O)NC(N)=O)nc2c1,0,3,15,/,/,-4
CN(C)c1ccc2c3c(ccc(N(C)C)c13)C(=O)OC2,4,-1,11,4,2,80*
COc1cc2c3c(c1)C(C)CC(C)(C)N3C(=O)C2=O (configuration not stated),7,1,60*,3,0,-75
COc1ccc(CCNC(=O)CSc2nc3[nH]ncc3c(=O)[nH]2)cc1OC,-3,3,-13,/,-1,-9
Cc1ccc(Nc2nc(C(=O)NCc3ccco3)cs2)cc1,1,/,24,-2,/,17
COc1ccc(NC(=O)N(C)C[C@H]2Oc3ccc(NS(=O)(=O)c4c(C)noc4C)cc3CC(=O)N([C@H](C)CO)C[C@H]2C)cc1,/,-1,-14[16.7 µM],3,2,/
O=C(NCCSc1c[nH]c2ccccc12)c1ccc(Br)o1,/,-2,30,1,-1,47
O=S(=O)(N[C@H]1CC[C@H](CCn2cc(C3CC3)nn2)O[C@@H]1CO)c1ccc(Cl)cc1,/,-2,5[16.7 µM],-6,-4,/
C[C@H](CO)N1C[C@H](C)[C@@H](CN(C)C(=O)CCC(F)(F)F)OCCCC[C@H](C)Oc2ccc(NC(=O)CCCN(C)C)cc2C1=O,/,-2,0[16.7 µM],-3,/,/
O=C(c1ccc2ccccc2c1)N1CCOCC1,16,5,-12,-7,1,-6
CN(C)CC1CC/C(=C\c2ccc(O)cc2)C1=O (configuration not stated),8,-2,-58,/,-1,/
Cc1ccn2c(=O)nc(SCC(=O)Nc3ccc4c(c3)OCCO4)nc2c1,0,1,8,2,8,97*
COc1cc(C)c(C(=O)Oc2cc(C)c(C(=O)O)c(O)c2C)c(O)c1C,/,-1,/,-1,11,97*
Cc1[nH]c2ccccc2c1C(=O)CSc1nc2cc(S(=O)(=O)N3CCCCC3)ccc2o1,3,/,65*,2,/,-8
O=C(CCc1ccc(O)cc1)c1c(O)cc(O)cc1O[C@@H]1O[C@H](CO)[C@@H](O)[C@H](O)[C@H]1O,/,-2,-17,6,-5,81*
SMILES,NSD2 inh,CFTR F508del cor,Env fusion inh,PglD inh,Casp6 inh,ALR inh
CCCN1[C@@H]2c3ccc(-c4ccccc4)c(=O)n3C[C@@H]2[C@@H](CO)[C@@H]1C(=O)OC,/,-4,/,-1,-3,/
CC1CCC/C(=C\c2ccc(O)cc2)C1=O (configuration not stated),-1,0,-4,6,3,92*
Cc1ccc2cc3cc(C(=O)NCCCN4CCCC4=O)oc3nc2c1,0,-2,-11,-3,2,78*
COc1ccc(CNc2nc3ccccc3n2C(C)C)c(O)c1,2,-4,20,1,-1,99*
O=[N+]([O-])c1cc([N+](=O)[O-])c2nonc2c1Nc1ccc(O)cc1,38,0,22,0,24,99*
c1c2c(cc3sc(N4CCCCC4)nc13)OCO2,/,/,-280,-2,/,99*
